From PubChem BioAssay AID1159580 (chemical genetic matrix, 2015)
Several values for one entry are separate records, joined by “and”; a condition that tells them apart may be missing. Identical values can stand only once. In all, about 5,500 compounds went through this assay and about 2,000 (36%) were called active. Not shown: some 18% with an inconclusive outcome. No stated cut-off is given here; in the data, active means normalized growth mostly below about 0.91 (no sharp cut-off); inconclusive means no clear call, values can overlap the other calls; inactive means mostly above about 0.92. The list shows a part of the results.

Test: chemical genetic growth profiling, strain panel (AID 1159580);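 further: tested at 20 µM; growth read once vehicle control cultures reached saturation at 30 °C; 1 = growth at the plate median or of vehicle wells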
Details: S. cerevisiae deletion strains, growth OD

Measured: normalized growth

NC(N)=O
inactive: locus YAL013W, strain DEP1, stronger effect = lower value 1.02 | locus YAL021C, strain ccr4, stronger effect = lower value 1.02 | locus YAL026C, strain drs2, stronger effect = lower value 1.01 | locus YAL030W, strain snc1, stronger effect = lower value 1.02 | locus YBL061C, strain skt5, stronger effect = lower value 1.02 | locus YBR009C, strain hhf1, stronger effect = lower value 0.978 | locus YBR021W, strain FUR4, stronger effect = lower value 0.953 | locus YBR023C, strain chs3, stronger effect = lower value 1.02 | locus YBR171W, strain sec66, stronger effect = lower value 1.03 | locus YBR229C, strain ROT2, stronger effect = lower value 0.989 | locus YBR231C, strain swc5, stronger effect = lower value 1.03 | locus YBR279W, strain paf1, stronger effect = lower value 1.01 | locus YCL011C, strain gbp2, stronger effect = lower value 0.992 | locus YCL016C, strain dcc1, stronger effect = lower value 0.984 | locus YCL029C, strain bik1, stronger effect = lower value 0.991 | locus YCL061C, strain MRC1, stronger effect = lower value 1.03 | locus YCL069W, strain vba3, stronger effect = lower value 1 | locus YCR088W, strain abp1, stronger effect = lower value 1.01 | locus YDL005C, strain med2, stronger effect = lower value 1.01 | locus YDL035C, strain GPR1, stronger effect = lower value 1.01 | locus YDL040C, strain nat1, stronger effect = lower value 1.01 | locus YDL074C, strain BRE1, stronger effect = lower value 1.07 | locus YDL101C, strain DUN1, stronger effect = lower value 1 | locus YDL134C, strain PPH21, stronger effect = lower value 1 | locus YDL185W, strain tfp1, stronger effect = lower value 0.983 | locus YDL192W, strain arf1, stronger effect = lower value 0.994 | locus YDR001C, strain nth1, stronger effect = lower value 1.02 | locus YDR069C, strain doa4, stronger effect = lower value 1.04 | locus YDR101C, strain arx1, stronger effect = lower value 0.997 | locus YDR137W, strain rgp1, stronger effect = lower value 1.03 | locus YDR150W, strain NUM1, stronger effect = lower value 1.01 | locus YDR159W, strain sac3, stronger effect = lower value 0.965 | locus YDR162C, strain NBP2, stronger effect = lower value 1.04 | locus YDR195W, strain ref2 1.03 | locus YDR297W, strain sur2, stronger effect = lower value 1.01 | locus YDR318W, strain mcm21, stronger effect = lower value 0.998 | locus YDR334W, strain swr1, stronger effect = lower value 1.01 | locus YDR335W, strain msn5, stronger effect = lower value 1.01 | locus YDR388W, stronger effect = lower value 0.985 | locus YDR392W, strain spt3, stronger effect = lower value 0.959 | locus YDR502C, strain sam2, stronger effect = lower value 0.997 | locus YEL003W, strain gim4, stronger effect = lower value 1.01 | locus YEL037C, strain rad23, stronger effect = lower value 1.01 | locus YEL061C, strain CIN8 (second series), stronger effect = lower value 1.01 | locus YEL061C, strain CIN8, stronger effect = lower value 1.05 | locus YER015W, strain faa2, stronger effect = lower value 1.02 | locus YER016W, strain bim1, stronger effect = lower value 0.984 | locus YER110C, stronger effect = lower value 0.989 | locus YER111C, strain swi4, stronger effect = lower value 1.01 | locus YER155C, strain BEM2 (second series), stronger effect = lower value 1.01 | locus YER155C, strain BEM2, stronger effect = lower value 0.988 | locus YER167W, strain BCK2, stronger effect = lower value 0.983 | locus YFR010W, strain ubp6, stronger effect = lower value 1.01 | locus YGL078C, strain dbp3, stronger effect = lower value 0.988 | locus YGL086W, strain mad1, stronger effect = lower value 0.99 | locus YGL167C, strain pmr1, stronger effect = lower value 1.02 | locus YGL173C, strain kem1, stronger effect = lower value 1.02 | locus YGL227W, strain vid30, stronger effect = lower value 1.02 | locus YGL240W, strain doc1, stronger effect = lower value 1.03 | locus YGL248W, strain PDE1, stronger effect = lower value 1 | locus YGL253W, strain hxk2, stronger effect = lower value 1.01 | locus YGR078C, strain PAC10, stronger effect = lower value 1.03 | locus YGR135W, strain pre9, stronger effect = lower value 1 | locus YGR229C, strain SMI1, stronger effect = lower value 1.03 | locus YGR252W, strain gcn5, stronger effect = lower value 0.986 | locus YHR013C, strain ard1, stronger effect = lower value 0.998 | locus YHR027C, strain rpn1, stronger effect = lower value 1.01 | locus YHR030C, strain SLT2, stronger effect = lower value 0.986 and 1.01 | locus YHR079C, strain IRE1 (second series), stronger effect = lower value 0.991 | locus YHR079C, strain IRE1, stronger effect = lower value 1.01 | locus YHR094C, strain hxt1, stronger effect = lower value 0.996 | locus YHR129C, strain ARP1, stronger effect = lower value 0.998 | locus YHR142W, strain chs7, stronger effect = lower value 1.02 | locus YHR200W, strain rpn10, stronger effect = lower value 0.994 | locus YIL066C, strain RNR3, stronger effect = lower value 1.01 | locus YIL073C, strain SPO22, stronger effect = lower value 1.02 | locus YIL125W, strain kgd1, stronger effect = lower value 0.987 | locus YIR030C, strain dcg1, stronger effect = lower value 0.99 | locus YJL092W, strain hpr5, stronger effect = lower value 1.01 | locus YJL095W, strain BCK1 (second series), stronger effect = lower value 1.03 | locus YJL095W, strain BCK1, stronger effect = lower value 1.05 and 1.01 | locus YJL115W, strain asf1, stronger effect = lower value 1.01 | locus YJL129C, strain trk1, stronger effect = lower value 1.03 | locus YJL134W, strain LCB3, stronger effect = lower value 0.99 | locus YJL154C, strain vps35, stronger effect = lower value 1.01 | locus YJL164C, strain tpk1, stronger effect = lower value 0.985 | locus YJL166W, strain qcr8, stronger effect = lower value 1.02 | locus YJL168C, strain set2, stronger effect = lower value 0.98 | locus YJL187C, strain SWE1 (second series), stronger effect = lower value 1 | locus YJL187C, strain SWE1, stronger effect = lower value 1.02 | locus YJR066W, strain TOR1, stronger effect = lower value 0.951
active: locus YJR043C, strain POL32, stronger effect = lower value 1.17 [resistant]
